In PubChem BioAssay (NCI):
“And” between values parts separate entries of the source, which are not always exact repeats. Equal entries are not always repeated. The panel holds about 83,000 compounds, 20% with a hit somewhere; the sample as a whole holds those more often.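 Negative percent growth values reflect cell death: -40 means 40% of the cells present at the start died, and -100 means all died.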 The source made the active and inactive calls. The calls were made as follows: active = growth percent below 10; inactive = the rest.

Tests used:
Assay in all cases: NCI-60 one-dose screen, 48 h (100 = growth as untreated, 0 = no growth, -100 = all killed)
Conditions in all cases: 10 µM unless noted
NCI-H23 lung = tested on: NCI-H23 lung
NCI-H226 lung = tested on: NCI-H226 lung
NCI-H322M lung = tested on: NCI-H322M lung
HOP-62 NSCLC = tested on: HOP-62 NSCLC
NCI-H460 lung = tested on: NCI-H460 lung
HOP-92 NSCLC = tested on: HOP-92 NSCLC
NCI-H522 lung = tested on: NCI-H522 lung
A549/ATCC NSCLC = tested on: A549/ATCC NSCLC
786-0 renal = tested on: 786-0 renal
COLO 205 colon = tested on: COLO 205 colon
DU-145 prostate = tested on: DU-145 prostate
K-562 leukemia = tested on: K-562 leukemia
MALME-3M melanoma = tested on: MALME-3M melanoma
MDA-MB-231 breast = tested on: MDA-MB-231 breast
RXF 393 renal = tested on: RXF 393 renal
SF-268 CNS = tested on: SF-268 CNS
SF-295 CNS = tested on: SF-295 CNS
SF-539 CNS = tested on: SF-539 CNS
UACC-257 melanoma = tested on: UACC-257 melanoma
M14 melanoma = tested on: M14 melanoma

Row | Structure (SMILES) | growth (NCI-H23 lung) | growth (NCI-H226 lung) | growth (NCI-H322M lung) | growth (HOP-62 NSCLC) | growth (NCI-H460 lung) | growth (HOP-92 NSCLC) | growth (NCI-H522 lung) | growth (A549/ATCC NSCLC) | growth (786-0 renal) | growth (COLO 205 colon) | growth (DU-145 prostate) | growth (K-562 leukemia) | growth (MALME-3M melanoma) | growth (MDA-MB-231 breast) | growth (RXF 393 renal) | growth (SF-268 CNS) | growth (SF-295 CNS) | growth (SF-539 CNS) | growth (UACC-257 melanoma) | growth (M14 melanoma)
1 | Nc1ncnc2c1ncn2C1OC(CO)C(O)C1O (centres undefined) | 111% (inactive) and 93.6% (inactive) and 103% (inactive) | 105% (inactive) and 82.7% (inactive) and 103% (inactive) | 114% (inactive) and 60.9% (inactive) and 111% (inactive) | 120% (inactive) and 93.4% (inactive) and 95% (inactive) | 113% (inactive) and 43.4% (inactive) and 103% (inactive) | 93.4% (inactive) and 100% (inactive) and 89.5% (inactive) | 106% (inactive) and -20.2% (active) and 110% (inactive) | 106% (inactive) and 97.7% (inactive) | 104% (inactive) and 73.7% (inactive) and 100% (inactive) | 121% (inactive) and 100% (inactive) | 116% (inactive) and 47.5% (inactive) and 106% (inactive) | 93.5% (inactive) and 26.1% (inactive) and 116% (inactive) | 147% (inactive) and 107% (inactive) and 128% (inactive) | 122% (inactive) and 52.5% (inactive) and 113% (inactive) | 115% (inactive) and 103% (inactive) | 106% (inactive) and 121% (inactive) and 102% (inactive) | 105% (inactive) and 104% (inactive) and 100% (inactive) | 109% (inactive) and 98% (inactive) and 91.5% (inactive) | 84.9% (inactive) and 124% (inactive) and 105% (inactive) | 111% (inactive) and 115% (inactive)
2 | CCOc1ccc(-c2nc3ccc(-c4nc5ccc(N6CCN(C)CC6)cc5[nH]4)cc3[nH]2)cc1 | -71.7% (active) | -85.5% (active) | -84.7% (active) | -87.5% (active) | -90.7% (active) | -56.3% (active) | -65.5% (active) | -80.7% (active) | -90.6% (active) | -96.5% (active) | -100% (active) | 24.9% (inactive) | -87.8% (active) | -84.2% (active) | -86.2% (active) | -83.9% (active) | -81.9% (active) | -97.9% (active) | -64.8% (active) | -85.1% (active)
3 | COc1ccccc1/C=C\C(=O)c1ccccc1 | 79.8% (inactive) | 85.8% (inactive) | 95% (inactive) | 85.9% (inactive) | 59.5% (inactive) | 16.3% (inactive) | 39.2% (inactive) | 96.4% (inactive) | 81.9% (inactive) | 111% (inactive) | 94.7% (inactive) | 13% (inactive) | 78.9% (inactive) | 84.8% (inactive) | 85.5% (inactive) | 96.1% (inactive) | 94.2% (inactive) | 92.4% (inactive) | 82.2% (inactive) | 78.5% (inactive)
4 | COc1cc(/C=C(/C)C[N+](=O)[O-])ccc1O | 98.3% (inactive) | 104% (inactive) | 92.5% (inactive) | 103% (inactive) | 106% (inactive) | 98.4% (inactive) | 72% (inactive) | 85.9% (inactive) | 99.5% (inactive) | 86.8% (inactive) | 101% (inactive) | 69.7% (inactive) | -12.2% (active) | 89.8% (inactive) | 91.2% (inactive) | 101% (inactive) | 99.3% (inactive) | 105% (inactive) | 33.5% (inactive) | 83.2% (inactive)
5 | CCOC(=O)/C(=C\c1ccc(-c2ccccc2)cc1)C(C)=O | 100% (inactive) | 101% (inactive) | 97.3% (inactive) | 110% (inactive) | 103% (inactive) | 101% (inactive) | 87.6% (inactive) | 111% (inactive) | 105% (inactive) | 104% (inactive) | 99.3% (inactive) | 101% (inactive) | 87.1% (inactive) | 112% (inactive) | 95.6% (inactive) | 91% (inactive) | 102% (inactive) | 98% (inactive) | 120% (inactive) | 94.7% (inactive)
6 | CC(=O)C(=Cc1ccc(C=C(C(C)=O)C(C)=O)cc1)C(C)=O | 4.19% (active) | -14.5% (active) | 102% (inactive) | 83.2% (inactive) | 36.2% (inactive) | 81.6% (inactive) | -53.9% (active) | 84.2% (inactive) | 2.51% (active) | -70.9% (active) | 23.6% (inactive) | 2.87% (active) | -18.6% (active) | -3.61% (active) | -58.5% (active) | 19.7% (inactive) | 86.4% (inactive) | -1.57% (active) | 19.1% (inactive) | 4.86% (active)
7 | O=C(Nc1ccccc1)c1cc(Cl)ccc1O | 53% (inactive) | 74% (inactive) | 83.1% (inactive) | 63.5% (inactive) | 37.4% (inactive) | 14.5% (inactive) | 10.3% (inactive) | 33.7% (inactive) | 59.7% (inactive) | 109% (inactive) | 83.7% (inactive) | 33.8% (inactive) | 40.3% (inactive) | 70.6% (inactive) | 79.9% (inactive) | 66.5% (inactive) | 73.1% (inactive) | 53.2% (inactive) | 14.9% (inactive) | 50.9% (inactive)
8 | NC(=S)N/N=C\c1nccc2c(C(F)(F)C(F)(F)C(F)(F)F)cccc12 | 9.5% (active) | -27.3% (active) | -1.69% (active) | -7.59% (active) | -25.9% (active) | -2.33% (active) | -20.7% (active) | -20.8% (active) | -48.3% (active) | 16.5% (inactive) | 1.56% (active) | 4.7% (active) | -3.69% (active) | 36.9% (inactive) | -11.7% (active) | 13% (inactive) | 7.4% (active) | -10.3% (active) | -18.2% (active) | -19.2% (active)
9 | CCOC(=O)/C=C/c1ccc([N+](=O)[O-])o1 | 73.7% (inactive) | 20.2% (inactive) | 96% (inactive) | 112% (inactive) | 95.6% (inactive) | 47.6% (inactive) | -55.1% (active) | 96.4% (inactive) | 75.8% (inactive) | 40.9% (inactive) | 69.2% (inactive) | 9.66% (active) | -6.92% (active) | 67.8% (inactive) | 18.4% (inactive) | 76.2% (inactive) | 99.2% (inactive) | 68.3% (inactive) | 54.2% (inactive) | 70.1% (inactive)
10 | CNc1ccc2c(c1)c1ccccc1n2C | 85.2% (inactive) | 101% (inactive) | 98.4% (inactive) | 100% (inactive) | 108% (inactive) | 99.5% (inactive) | 92.4% (inactive) | 105% (inactive) | 105% (inactive) | 111% (inactive) | 102% (inactive) | 105% (inactive) | 106% (inactive) | 98.5% (inactive) | 113% (inactive) | 95.1% (inactive) | 98.7% (inactive) | 98.1% (inactive) | 107% (inactive) | 116% (inactive)
11 | CCC(c1cccc(O)c1)C(CC)c1cccc(O)c1 (centres undefined) | 78.7% (inactive) | 82.7% (inactive) | 59.5% (inactive) | 83.8% (inactive) | 59.4% (inactive) | 57% (inactive) | 56.3% (inactive) | 67.8% (inactive) | 74.8% (inactive) | 61.9% (inactive) | 86% (inactive) | 17.1% (inactive) | 54.8% (inactive) | 64.2% (inactive) | 79.5% (inactive) | 63.7% (inactive) | 58.3% (inactive) | 39.1% (inactive) | 71.8% (inactive) | 23.8% (inactive)
12 | COC(=O)c1nc(=S)[nH]c(C(=O)OC)c1C(=O)c1ccccn1 | 45.8% (inactive) | 9.58% (active) | 56.5% (inactive) | 40% (inactive) | 38.6% (inactive) | 47.9% (inactive) | 61.8% (inactive) | 107% (inactive) | 26.7% (inactive) | 21.1% (inactive) | 39.5% (inactive) | 17.7% (inactive) | 30.7% (inactive) | 33.6% (inactive) | 43.2% (inactive) | 34.3% (inactive) | -1.15% (active) | 15.6% (inactive) | 75.7% (inactive) | 17.9% (inactive)
13 | O=C(O)C1C2CC3C(OC(=O)C31)C2Br (centres undefined) | 103% (inactive) and 95.4% (inactive) | 88.3% (inactive) and 90.7% (inactive) | 101% (inactive) and 106% (inactive) | 92.8% (inactive) and 99.4% (inactive) | 98.3% (inactive) and 100% (inactive) | 91% (inactive) and 94.2% (inactive) | 72.9% (inactive) and 95.6% (inactive) | 79.6% (inactive) and 101% (inactive) | 105% (inactive) and 99% (inactive) | 97.1% (inactive) and 103% (inactive) | 122% (inactive) and 107% (inactive) | 113% (inactive) and 110% (inactive) | 101% (inactive) and 93.5% (inactive) | 103% (inactive) and 115% (inactive) | 98.2% (inactive) and 93.5% (inactive) | 109% (inactive) and 106% (inactive) | 96.9% (inactive) and 101% (inactive) | 99.5% (inactive) | 82.7% (inactive) and 95% (inactive) | 96.7% (inactive) and 98.3% (inactive)
14 | S=C(NCCNC(=S)[S][Sn]([c]1ccccc1)([c]1ccccc1)[c]1ccccc1)[S][Sn]([c]1ccccc1)([c]1ccccc1)[c]1ccccc1 | -68.6% (active) | -95.4% (active) | -99.4% (active) | -100% (active) | -86.8% (active) | -87.3% (active) | -93.2% (active) | -98.8% (active) | -94% (active) | -91.3% (active) | -96.1% (active) |  | -70.4% (active) | -82.1% (active) | -99.7% (active) | -90.9% (active) | -83.5% (active) | -81.7% (active) | -100% (active) | -94% (active)
